According to PubChem BioAssay (NCATS):
Results filed as inconclusive are left out. Active and inactive are the calls of the source. Calls come from the whole dose curve; as a rule, active = well fitted inhibition curve with a large enough effect; inconclusive = small, poorly fitted or top-dose-only effect; inactive = flat fitted curve, though single readings scatter.

Assays:
Experiment in all cases: qHTS profiling for inhibitors of Plasmodium falciparum proliferation (AID 504749); note: nearly all actives have a fitted effect of over 60% in size
Settings in all cases: P. falciparum in erythrocytes, SYBR Green DNA, 72 h; series mostly up to 28.7 µM
ATS189 = tested on: ATS189
Summary of the method: (§1)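 Fluorescence of SYBR Green-bound parasite DNA, read at 485/535 nm, served as the growth measure. Infected erythrocytes were cultured with compound 72 h; artemisinin (0.29 uM) and DMSO wells defined the normalization range.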

ATS95 = tested on: ATS95
Summary of the method: as §1

CP191 = tested on: CP191
Summary of the method: as §1

CP215 = tested on: CP215
Summary of the method: as §1

CP217 = tested on: CP217
Summary of the method: as §1

CP237 = tested on: CP237
Summary of the method: as §1

CP247 = tested on: CP247
Summary of the method: as §1

CP250 = tested on: CP250
Summary of the method: as §1

CP256 = tested on: CP256
Summary of the method: as §1

CP260 = tested on: CP260
Summary of the method: as §1

CP265 = tested on: CP265
Summary of the method: as §1

CP266 = tested on: CP266
Summary of the method: as §1

CP268 = tested on: CP268
Summary of the method: as §1

CP269 = tested on: CP269
Summary of the method: as §1

CP286 = tested on: CP286
Summary of the method: as §1

CP291 = tested on: CP291
Summary of the method: as §1

CP305 = tested on: CP305
Summary of the method: as §1

CP315 = tested on: CP315
Summary of the method: as §1

CP325 = tested on: CP325
Summary of the method: as §1

CP335 = tested on: CP335
Summary of the method: as §1

Measured: Potency

N[C@@H](Cc1ccccc1)C(=O)O
inactive: all assays above

C[C@]12CC[C@H]3c4ccc(O)cc4CC[C@@H]3[C@H]1CC[C@@H]2OP(=O)(O)O
inactive: all assays above

CC1(C)[C@@H]2CC[C@]1(C)[C@@H](OC(=O)CSC#N)C2
inactive: all assays above

COc1cccc2c1C(=O)c1c(O)c3c(c(O)c1C2=O)C[C@](O)(C(=O)CO)C[C@@H]3O[C@H]1C[C@H](N)[C@@H](O)[C@H](C)O1
inactive: all assays above
